High-throughput results (PubChem)
Shown are actives, neighbours in structure and some others; about 2.5% of the full set was active somewhere.
POLH inh: inhibitors of human DNA polymerase eta; 390,000 tested, 1.2% active; Q9Y253; Potency, µM (titrated, usually from 114 µM), without a hit: top-dose activity change, negative = inhibition, most hits filed as inhibitors; AID 588591; recombinant Pol eta, fluorescent DNA replication assay; note: % is set by controls: 0 for no effect and ±100 for the full control effect
Target sequence (Q9Y253 whole entry, looked up): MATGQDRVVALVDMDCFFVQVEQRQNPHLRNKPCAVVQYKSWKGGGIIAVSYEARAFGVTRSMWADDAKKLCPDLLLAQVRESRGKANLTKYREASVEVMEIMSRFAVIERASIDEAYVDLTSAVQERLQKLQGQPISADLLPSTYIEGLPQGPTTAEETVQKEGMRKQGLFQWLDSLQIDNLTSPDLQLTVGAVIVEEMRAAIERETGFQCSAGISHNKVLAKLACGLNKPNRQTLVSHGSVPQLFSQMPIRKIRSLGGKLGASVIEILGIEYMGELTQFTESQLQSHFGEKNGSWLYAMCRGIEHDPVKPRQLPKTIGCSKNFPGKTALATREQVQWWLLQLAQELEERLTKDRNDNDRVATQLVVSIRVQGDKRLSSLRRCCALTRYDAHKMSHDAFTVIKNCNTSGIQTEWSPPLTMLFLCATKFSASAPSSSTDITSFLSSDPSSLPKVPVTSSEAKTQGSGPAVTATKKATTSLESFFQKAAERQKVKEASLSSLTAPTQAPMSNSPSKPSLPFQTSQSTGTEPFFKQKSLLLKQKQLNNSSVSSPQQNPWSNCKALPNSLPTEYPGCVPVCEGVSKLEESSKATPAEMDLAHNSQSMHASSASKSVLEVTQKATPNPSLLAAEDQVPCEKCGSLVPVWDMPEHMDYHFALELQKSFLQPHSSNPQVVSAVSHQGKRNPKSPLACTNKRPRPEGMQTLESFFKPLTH
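Fluorescent replication assay: 50 nM final substrate added after a 15 min room-temperature compound preincubation with 10 nM enzyme. Signal taken at 0 min and again at 10 min.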
L3MBTL1 inh: L3MBTL1 (human) inhibition. AlphaScreen L3MBTL1–H3K9me1 peptide binding. Potency, µM (series often up to 57.1 µM), for the others: at the highest dose activity, negative = inhibition, usual class: inhibitors. 230,000 tested, 0.66% active; note: % is set by controls: 0 for no effect and ±100 for the full control effect; nearly all actives have a fitted effect of over 60% in size
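Read-out is AlphaScreen signal from streptavidin donor and nickel chelate acceptor beads (10 ug/mL final each) bridging L3MBTL1 (50 nM) and biotinylated K9-monomethylated H3(1-15) peptide (75 nM), after 30 min compound exposure at room temperature.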
APEX1 inh: blocks human APE1 abasic DNA cleavage. Potency, µM (top dose mostly 65.8 µM), for the others: top-dose activity change, negative = inhibition, hits mostly inhibitors. 350,000 tested, 0.35% active. P27695. AID 2517. recombinant APE1, TAMRA/BHQ-2 abasic DNA cleavage fluorescence;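 note: plate controls were vehicle for no effect and reference inhibitor for full effect; nearly all actives have a fitted effect of over 55% in size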
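Substrate: short duplex with […] THF abasic site, 5'-TAMRA and 3'-BHQ-2, 50 nM final. APE1 at 0.75 nM, preincubated 15 min RT with compound. Fluorescence increase from first to third read measured activity.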
POLI inh: inhibitors of human DNA polymerase iota; Q9UNA4; Pol iota fluorescent replication assay, 10 min; Potency, µM (highest dose often 115 µM), for the others: at the top dose activity, negative = inhibition, usual class: inhibitors; 390,000 tested, 1% active
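Pol iota at 10 nM preincubated 15 min with compounds at room temperature; reaction started with fluorescent substrate, 50 nM final. Fluorescence read kinetically at 0 and 10 min; buffer-only wells as negative control.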
POLK inh: inhibitors of human DNA polymerase kappa; Q9UBT6; purified Pol kappa, fluorescent DNA synthesis assay, 10 min; Potency, µM (series often up to 107 µM), for inactives: top-dose activity, negative = inhibition, usual class: inhibitors; 400,000 tested, 0.53% active; AID 588579; note: % is set by controls: 0 for no effect and ±100 for the full control effect
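10 nM Pol kappa preincubated 15 min at room temperature with compounds, then reaction started with substrate at 50 nM final. Fluorescence read kinetically at 0 and 10 min; buffer-only wells served as negative control.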
Pol beta inh: inhibitors of human DNA polymerase beta; Pol beta primer extension/strand displacement, fluorescence kinetic; Potency, µM (series often up to 114 µM), for the others: at the highest dose activity change, negative = inhibition, actives largely listed as inhibitors; 340,000 tested, 1.3% active; AID 485314; note: % is set by controls: 0 for no effect and ±100 for the full control effect
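Reaction started by 50 nM substrate onto compound-treated Pol beta (10 nM, 15 min preincubation, room temperature); plates read at 0 min and 10 min. Normalized concentration-effect data fitted by four-parameter Hill equation.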
Numbers without * were called inactive; ? = inconclusive; / = no result given; [ ] = dose if it differs, or a comment. Calls come from the whole dose curve; as a rule, active = well fitted curve in the direction sought with a large enough effect; inconclusive = small, poorly fitted or top-dose-only effect, or another doubt; inactive = no such curve, though single readings can be large; an effect the other way counts as inactive or inconclusive. Potency is the fitted concentration of half-maximal effect.

SMILES	POLH inh	L3MBTL1 inh	APEX1 inh	POLI inh	POLK inh	Pol beta inh
Cc1ccc(CNC(=O)c2ccc(Cn3nc(C)c(Cl)c3C)o2)cc1	?	-1.2%	-5.7%	?	-17.4%	50.1µM*
COc1ccc(-c2cc(-c3ccccc3)nc(SC(C)C(=O)O)c2C#N)cc1 (configuration not stated)	-23.8%	-5.7%	13.9%	39.8µM*	-2.2%	-0.1%
O=C(CSc1ccc(Cl)cc1)Nc1ccc(-c2nc3ccccc3[nH]2)cc1	?	2.2%	-6.1%	-44.1%	-16.3%	31.6µM*
CCN(CC(=O)Nc1c(F)cccc1F)C(=O)CCCN1C(=O)c2cccc3cccc(c23)C1=O	-1.8%	/	/	/	/	/
COc1ccc2[nH]c(O)c(N=NC(=O)Cc3cccs3)c2c1	31.6µM*	/	-5.0%	?	-39.7%	?
COc1cccc(NC(=O)CN(C)C(=O)c2cc(-c3ccc(C)o3)nc3ccccc23)c1	-15.8%	2.5%	-15.1%	28.6%	-18.7%	/
C/C(N)=C(/C#N)C(=O)CSc1nnc(Nc2ccccc2)s1	-2.0%	3.1%	-6.7%	23.4%	-5.8%	9.3%
O=C(CSc1nc2ccccc2c(=O)[nH]1)c1ccc(O)cc1O	-14.6%	6.7%	-1.6%	-6.1%	-3.1%	-2.5%
COCCCNC(=O)C1CC(=O)N(CCc2ccc(OC)c(OC)c2)C1 (configuration not stated)	31.6µM*	-8.8%	-5.0%	-4.3%	-18.4%	-0.1%
O=C(NCCc1ccc(Cl)cc1)c1cnc2sc(N3CCOCC3)nn2c1=O	-3.9%	/	/	-13.6%	3.4%	9.8%
Cn1c(CCNC(=O)C2CCCCC2)nc2cc(NC(=O)c3cccs3)ccc21	2.6%	1.7%	0.7%	89.1%	1.0%	39.8µM*
Cc1cc2c(C)nc(N/N=C/c3ccc([N+](=O)[O-])cc3)nc2o1	?	7.4%	-4.3%	35.5µM*	-13.1%	-19.1%
O=C(Nc1nc(-c2ccccn2)cs1)c1cc2ccccc2o1	-4.4%	20µM*	-6.6%	83.3%	-1.1%	0.0%
O=C(COC(=O)CNC(=O)c1ccccc1)Nc1ccc(Cl)cn1	-7.7%	-4.4%	41.1%	23.7%	-1.3%	/
CC(CCc1ccccc1)NC(=O)Cn1ncc2c3ccccc3n(Cc3cccc(Cl)c3)c2c1=O (configuration not stated)	?	/	/	?	-24.5%	17.8µM*
CCOC(=O)c1ccc(NC(=O)Cn2ncc(Cl)c(Cl)c2=O)cc1	?	?	4.6%	28.2µM*	-12.7%	2.1%
COCc1c(Br)c(C)nc(OCC(=O)N/N=C/c2ccco2)c1C#N	20.2%	/	?	?	-1.9%[60.1 µM]	17.8µM*
C#CCOCCOCCOCCNc1nc(N2CCN(C(=O)[C@H](Cc3cc4ccccc4[nH]3)n3cc([C@@H](N)Cc4ccc(O)cc4)nn3)CC2)nc(N2CCN(C(=O)[C@H](Cc3cc4ccccc4[nH]3)n3cc([C@@H](N)CC(C)C)nn3)CC2)n1	5.6%	/	2.4%	?	0.7%	-3.5%
O/N=C1\CCC\C1=C/c1ccco1	-32.3%	-7.0%	?	?	?	-16.9%
O=C(CN1CCCC1)NC(c1ccccc1)c1ccccc1	-20.9%	3.98µM*	8.2%	141.6%	-4.6%	17.6%
Cc1nc(-c2cccc(NC(=O)C(C)Oc3ccccc3)c2)cs1 (configuration not stated)	28.2µM*	/	3.8%	?	-4.2%	-11.5%
CCC(=O)N1CCc2cc(CNC(=O)Cc3ccc(OC)c(OC)c3)ccc21	6.3%	/	/	11.0%	-4.5%[60.1 µM]	9.0%
Cc1ccc(C(=O)Nc2sc3c(c2C(=O)O)CCCC3)o1	-12.6%	/	62.4%	9.8%	4.2%	-11.1%
Cc1ccc2c(C(=O)CCl)c(C)[nH]c2c1	?	/	?	10µM*	-8.5%	7.9%
CC1(CC(=O)N/N=C/c2ccc(-c3ccc(C(=O)O)cc3)o2)OCCO1	-21.6%	2.5%	-7.3%	-5.0%	-0.5%	0.6%
SMILES	POLH inh	L3MBTL1 inh	APEX1 inh	POLI inh	POLK inh	Pol beta inh
CCOC(=O)C(C#N)(Cc1cc(OC)cc(OC)c1)Cc1cc(OC)cc(OC)c1	-8.5%	/	/	-17.7%	-17.8%	/
O=C(O)c1ccc(CN2C(=O)c3cccc4c([N+](=O)[O-])ccc(c34)C2=O)cc1	22.4µM*	/	-19.5%	?	-5.8%	?
Cc1nc2c(O)c3c(c(O)c2nc1C)C1C=CC3CC1	2.2%	/	/	14.1µM*	-5.0%	/
COC(=O)C1=C(O)/C(=C\c2ccc(CNC(=O)C(=O)Nc3ccc(C)cc3)o2)N=C1C	?	7.94µM*	-9.9%	?	-42.7%	?
C[C@H](NS(=O)(=O)c1ccc(Cl)c(Cl)c1)C(=O)OCc1cc(=O)n2cc(Br)ccc2n1	?	?	10.9%	?	-24.7%	14.1µM*
c1ccc2c(c1)CCC[C@@H]2C1=NCCN1	/	/	/	/	-2.4%[12 µM]	/
